# In PubChem BioAssay (NCATS):
# Inconclusive results are not listed. The source made the active and inactive calls. Unless noted, the call rests on the fitted dose curve; in most records, active means well fitted curve in the direction sought with a large enough effect; inconclusive means small, poorly fitted or top-dose-only effect, or another doubt; inactive means no such curve, though single readings can be large; an effect the other way counts as inactive or inconclusive.
# Tests used:
# [1] = qHTS to identify inhibitors of the type 1 interferon - major histocompatibility complex class I in skeletal muscle: primary screen against the NCATS Mechanism Interrogation Plate v5.0 (MIPE) Libary (AID 1347411); further: nearly all actives have a fitted effect of over 65% in size; further: potency means the concentration at half of the fitted maximal effect;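 on activity change, negative = inhibition: plate controls were vehicle for no effect and reference inhibitor for full effect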
# Method in brief: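 IFN-beta-driven (4 ng/ml) HLA-B-HiBit expression in CRISPR-tagged C25cl48 myoblasts; compounds 11-pt, 1:3, max 46 uM, 24 hr exposure; lytic NanoLuc complementation luminescence.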
# [2] = Primary qHTS for inhibitors of nuclear receptor binding SET domain protein 2 (NSD2) in an isogenic RCH-ACV NSD2 p.E1099K mutant (9B) (AID 1645876); further: nearly all actives have a fitted effect of over 70% in size; further: potency means the concentration at half of the fitted maximal effect; on activity change, negative = viability loss: on the % scale 0 is the no-effect control and ±100 the full control effect
# [3] = Primary qHTS for inhibitors of nuclear receptor binding SET domain protein 2 (NSD2) in an RCH-ACV wild type WT cells (2C) (AID 1645877); further: nearly all actives have a fitted effect of over 70% in size; further: potency means the concentration at half of the fitted maximal effect; on activity change, negative = cell killing: on the % scale 0 is the no-effect control and ±100 the full control effect
# [4] = qHTS drug screen for cell cycle checkpoint inhibitors in PARPi-resistant BRCA-mutant ovarian cancer cell lines. (AID 1963452; calls by dose curve; further: potency means the concentration at half of the fitted maximal effect); details: PEO1/OlaR viability, CellTiter-Glo luminescence, 96 h; for Z-AUC: stronger effect = lower value
# Method in brief: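 PEO1, PEO4 and PEO1/OlaR ovarian cancer cells, 600 per well, exposed 96 h at 37C to a dilution series. Viability read by CellTiter-Glo luminescence, normalized to DMSO and empty wells; activity summarized as Z-AUC.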
# [5] = target: Phospholipid hydroperoxide glutathione peroxidase GPX4 (Homo sapiens) (UniProt P36969); experiment: Primary qHTS Assay for Inhibitors of Recombinant Selenoprotein Glutathione Peroxidase 4 (GPX4) (AID 1845192); details: outcome: dose series up to 50 µM unless noted; further: nearly all actives have a fitted effect of over 65% in size; on activity change, negative = inhibition: series mostly up to about 50 µM; on the % scale 0 is the no-effect control and ±100 the full control effect
# Phospholipid hydroperoxide glutathione peroxidase GPX4 (Homo sapiens), sequence (P36969 whole entry, looked up): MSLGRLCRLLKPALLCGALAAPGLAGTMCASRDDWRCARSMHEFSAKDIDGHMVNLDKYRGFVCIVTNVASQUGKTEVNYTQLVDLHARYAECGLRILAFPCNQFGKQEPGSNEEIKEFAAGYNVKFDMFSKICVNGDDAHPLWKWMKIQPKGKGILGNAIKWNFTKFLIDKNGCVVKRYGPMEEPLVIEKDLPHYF
# Method in brief: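 qHTS, GR-coupled: GPX4 200 nM + cpd 30 min RT → GSH 1 mM, NADPH 0.5 mM, GR 100 nM → CHP 0.5 mM start; fluor 340/450 at t0 and t15 min; no-enzyme wells as control.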
# [6] = target: Glutathione peroxidase 1 (Homo sapiens) (UniProt P07203); experiment: Primary qHTS Assay for Inhibitors of Recombinant Selenoprotein Glutathione Peroxidase 1 (GPX1) (AID 1845191); further: nearly all actives have a fitted effect of over 65% in size
# Glutathione peroxidase 1 (Homo sapiens), sequence (P07203 whole entry, looked up): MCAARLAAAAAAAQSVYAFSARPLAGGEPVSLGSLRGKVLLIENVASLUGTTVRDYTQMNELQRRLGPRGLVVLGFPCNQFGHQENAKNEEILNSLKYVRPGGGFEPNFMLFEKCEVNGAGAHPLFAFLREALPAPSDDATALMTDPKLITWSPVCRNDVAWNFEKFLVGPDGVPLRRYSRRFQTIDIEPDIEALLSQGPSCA
# Method in brief: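 GPX1 10 nM, GR 100 nM, GSH 1 mM, NADPH 0.5 mM, CHP 0.5 mM (final). 30-min cpd preincubation, RT. Ex340/Em450 read t=0, t=15 min.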
# [7] = qHTS Assay for Identifying Gametocytocidal Compounds (AID 743244);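 further: on the % scale 0 is the no-effect control and ±100 the full control effect; actives lower the fluorescent signal which means gametocytes are killed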; details: P. falciparum 3D7 stage III-V gametocytes, alamarBlue, 72 h; stronger effect = lower value
# Method in brief: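 3D7 gametocytes, stages III–V, 20,000/well; cpd 72 h, 37 °C/5% CO2; + alamarBlue 24 h; fluor. Ex 525/Em 598.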
# [8] = NCATS anti-infectives library activity on HEK293 viability as a counter-qHTS vs the C. elegans viability qHTS (AID 1745854);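 further: HEK293 cells exposed to compounds for 24 hr before the viability read; on the % scale 0 is the no-effect control and ±100 the full control effect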
# Method in brief: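 Compound titrations (final up to 41.7 uM) were incubated with HEK293 cells for 24 hr at 37C under 5% CO2. Viable cells were quantified with CellTiter-Glo after 10 min at ambient temperature.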
# [9] = measured here: PEO1 parental Z-AUC
structure (smiles),measurement,setting,value
CC(C)(NS(=O)(=O)c1ccc2c(Cl)cnc(N=C(N)N)c2c1)C(=O)O,Potency,[1],inactive
same,Potency,[2],inactive
same,Potency,[3],inactive
same,Z-AUC,[4],-0.917 (inactive)
same,Z-AUC,[4]; [9],0.762
same,Z-AUC,[4]; measured here: PEO4 Z-AUC,0.0928
O=C(C[C@@H]1C/C=C\CCC(=O)O[C@H](c2ccccc2)CNC1=O)NCc1ccc(Cl)cc1,Potency,[1],inactive
same,Potency,[2],inactive
same,Potency,[3],inactive
same,Potency,[5],inactive
same,Z-AUC,[4],-0.618 (inactive)
same,Z-AUC,[4]; [9],0.123
same,Z-AUC,[4]; measured here: PEO4 Z-AUC,-0.716
CC(C)(O)CC[C@@H](O)[C@](C)(O)[C@H]1CC[C@@]2(O)C3=CC(=O)[C@@H]4C[C@@H](O)[C@@H](O)C[C@]4(C)[C@H]3CC[C@]12C,Potency,[1],inactive
same,Potency,[2],inactive
same,Potency,[3],inactive
same,Potency,[5],inactive
CN1CCN(C(=O)c2ccc(-c3ccc4c(C=O)c(O)ccc4c3)s2)CC1,Potency,[1],29400 nM (active)
same,Potency,[2],inactive
same,Potency,[3],inactive
same,Potency,[6],inactive
same,Z-AUC,[4],1.23 (inactive)
same,Z-AUC,[4]; [9],0.551
same,Z-AUC,[4]; measured here: PEO4 Z-AUC,0.471
C[C@H]1O[C@H](O[C@H]2[C@H](O)[C@@H](O)[C@@H](O[C@H]3[C@H](O)[C@@H](O)C(O)O[C@@H]3CO)O[C@@H]2CO)[C@H](O)[C@@H](O)[C@@H]1N[C@H]1C=C(CO)[C@@H](O)[C@H](O)[C@H]1O (stereo partly specified),Potency,[1],inactive
same,Potency,[2],inactive
same,Potency,[3],inactive
same,Potency,[5],inactive
same,Z-AUC,[4],0.621 (inactive)
same,Z-AUC,[4]; [9],1.06
same,Z-AUC,[4]; measured here: PEO4 Z-AUC,0.614
CN(C)C/C=C/C(=O)Nc1ccc(C(=O)N2CCC[C@@H](Nc3ncc(Cl)c(-c4c[nH]c5ccccc45)n3)C2)cc1,Potency,[1],1470 nM (active)
same,Potency,[2],166 nM (active)
same,Potency,[3],132 nM (active)
same,Z-AUC,[4],-1.88 (inactive)
same,Z-AUC,[4]; [9],-2.59
same,Z-AUC,[4]; measured here: PEO4 Z-AUC,-2.1
CN1[C@@H]2CCC[C@H]1CC(NC(=O)c1nn(C)c3ccccc13)C2 (stereo partly specified),max response,[7],3.13% (inactive)
same,Potency,[1],inactive
same,Potency,[2],inactive
same,Potency,[3],inactive
CN(C)CCNC(=O)COc1c2cccc1Cc1cccc(c1OCC(=O)NCCN(C)C)Cc1cccc(c1OCC(=O)NCCN(C)C)Cc1cccc(c1OCC(=O)NCCN(C)C)C2,"activity change, negative = inhibition",[1],-36% [at 8.44 µM] (inactive)
same,"activity change, negative = viability loss",[2],4.69% [at 9.23 µM] (inactive)
same,"activity change, negative = cell killing",[3],5.34% [at 9.23 µM] (inactive)
same,outcome,[5],inactive [at 9.73 µM]
same,Z-AUC,[4],-0.309 (inactive)
same,Z-AUC,[4]; [9],-0.716
same,Z-AUC,[4]; measured here: PEO4 Z-AUC,-0.127
O=C1OC(COc2ccccc2[N+](=O)[O-])CC1Cc1ccccc1 (stereo unspecified),Potency,[1],inactive
same,Potency,[2],inactive
same,Potency,[3],inactive
same,Z-AUC,[4],-0.926 (inactive)
same,Z-AUC,[4]; [9],-0.0369
same,Z-AUC,[4]; measured here: PEO4 Z-AUC,-0.342
Cc1cc(Nc2cc(N)ncn2)c(=O)n2c1C(=O)NC21CCCCC1,Potency,[1],inactive
same,Potency,[2],2570 nM (active)
same,Potency,[8],inactive
same,Potency,[6],inactive
same,Potency,[5],inactive
same,Z-AUC,[4],-0.649 (inactive)
same,Z-AUC,[4]; [9],0.752
same,Z-AUC,[4]; measured here: PEO4 Z-AUC,0.801
COc1ccc(Cl)cc1-c1cc(=O)[nH]c(=S)n1CC(N)=O,Potency,[1],inactive
same,Potency,[2],inactive
same,Potency,[3],inactive
same,Potency,[6],inactive
same,Z-AUC,[4],0.0644 (inactive)
same,Z-AUC,[4]; [9],0.00773
same,Z-AUC,[4]; measured here: PEO4 Z-AUC,0.346
COc1cc([C@@H]2c3cc4c(cc3[C@@H](O[C@@H]3O[C@@H]5CO[C@@H](c6cccs6)O[C@H]5[C@H](O)[C@H]3O)[C@H]3COC(=O)[C@H]23)OCO4)cc(OC)c1O,Potency,[1],inactive
same,Potency,[2],33.2 nM (active)
same,Potency,[3],23.5 nM (active)
same,Potency,[6],inactive
same,Potency,[4],87.1 nM (active)
same,Z-AUC,[4]; [9],-1.88
same,Z-AUC,[4]; measured here: PEO4 Z-AUC,-2.18
O=C(Nc1nccs1)C(c1cc(F)ccc1O)N1Cc2ccccc2C1=O (stereo unspecified),Potency,[1],inactive
same,Potency,[2],inactive
same,Potency,[3],inactive
same,Potency,[6],inactive
same,Z-AUC,[4],-0.378 (inactive)
same,Z-AUC,[4]; [9],-0.736
same,Z-AUC,[4]; measured here: PEO4 Z-AUC,-0.75
CC1(C(=O)O)CCC2(C)CCC3(C)C(=CC(=O)C4C5(C)CCC(OC6OC(C(=O)O)C(O)C(O)C6OC6OC(C(=O)O)C(O)C(O)C6O)C(C)(C)C5CCC43C)C2C1 (stereo unspecified),Potency,[1],inactive
same,Potency,[2],inactive
same,Potency,[3],inactive
same,Potency,[6],inactive
same,Z-AUC,[4],-0.447 (inactive)
same,Z-AUC,[4]; [9],1.94
same,Z-AUC,[4]; measured here: PEO4 Z-AUC,1.74
CCS(=O)(=O)c1ccc2oc(-c3ccc4ccccc4c3)nc2c1,Potency,[1],inactive
same,Potency,[2],inactive
same,Potency,[3],inactive
same,Potency,[6],inactive
same,Z-AUC,[4],-0.19 (inactive)
same,Z-AUC,[4]; [9],-0.286
same,Z-AUC,[4]; measured here: PEO4 Z-AUC,0.217
O=C(O)CCNc1cc(N2CCc3ccccc3CC2)nc(-c2cccnc2)n1,Potency,[1],inactive
same,Potency,[2],inactive
same,Potency,[3],inactive
same,Potency,[6],inactive
same,Z-AUC,[4],1.21 (inactive)
same,Z-AUC,[4]; [9],0.839
same,Z-AUC,[4]; measured here: PEO4 Z-AUC,0.897
CCCNC(=O)c1cn2ncnc(Nc3cc(C(=O)NC4CC4)ccc3C)c2c1C,Potency,[1],inactive
same,Potency,[2],inactive
same,Potency,[6],inactive
same,Potency,[5],inactive
same,Z-AUC,[4],-0.306 (inactive)
same,Z-AUC,[4]; [9],0.435
same,Z-AUC,[4]; measured here: PEO4 Z-AUC,0.239
